Reference: PubChem BioAssay (NCI)
Compounds without any hit were thinned out: in the full panel of roughly 83,000, 20% have a hit.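 The endpoint reported here, percent growth, reads 100 for growth as untreated, 0 for no net growth and -100 for all cells dead.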 The source made the active and inactive calls. How the source made its calls: active means growth percent below 10; inactive means the rest.

How the values were obtained:
Test in all cases: NCI-60 one-dose screen, 48 h (100 = growth as untreated, 0 = no growth, -100 = all killed)
Details in all cases: 10 µM unless noted
[1] = tested on: HCT-15 colon
[2] = tested on: HT29 colon
[3] = tested on: SNB-75 CNS
[4] = tested on: SNB-19 CNS
[5] = tested on: U251 CNS
[6] = tested on: PC-3 prostate
[7] = tested on: SK-MEL-5 melanoma
[8] = tested on: UACC-62 melanoma
[9] = tested on: LOX IMVI melanoma
[10] = tested on: SK-MEL-28 melanoma
[11] = tested on: SK-MEL-2 melanoma
[12] = tested on: EKVX NSCLC
[13] = tested on: SN12C renal
[14] = tested on: UO-31 renal
[15] = tested on: TK-10 renal
[16] = tested on: ACHN renal
[17] = tested on: CAKI-1 renal
[18] = tested on: A498 renal
[19] = tested on: CCRF-CEM leukemia
[20] = tested on: MOLT-4 leukemia

Measured: growth

Cc1cc2c(O)c(-c3cccc(Cl)c3)c3sc(=O)oc3c2cc1C
inactive: [1] 43.2% | [2] 111% | [3] 36.1% | [4] 45.4% | [5] 21.9% | [6] 60.9% | [7] 18.9% | [8] 27% | [9] 45.1% | [10] 52.2% | [11] 37.8% | [12] 93.9% | [13] 36.7% | [14] 54.2% | [15] 122% | [16] 44.5% | [17] 40.5% | [19] 44.8% | [20] 45.8%
active: [18] 9.01%

CC(=O)Cc1nsc(NC(=O)c2cc(-c3cc(Cl)cc(Cl)c3)oc2C)n1
inactive: [1] 99.4% | [2] 102% | [3] 84.1% | [4] 101% | [5] 93.2% | [6] 93.7% | [7] 99.9% | [8] 88.7% | [9] 97% | [10] 103% | [11] 102% | [12] 97.3% | [13] 98.8% | [14] 81% | [15] 130% | [16] 105% | [17] 90.8% | [18] 103% | [19] 103% | [20] 96.7%

COCCNC(=O)c1ccc(-c2nc3ccc4[nH]ncc4c3c3c2CCCC3)cc1
active: [3] -6.65% | [14] 8.86% | [17] -4.05% | [18] -9.26%
inactive: [1] 19.3% | [2] 44.5% | [4] 67.7% | [5] 43.4% | [6] 34.8% | [7] 44.8% | [8] 21.4% | [9] 29.1% | [10] 39.6% | [11] 40.2% | [12] 45.7% | [13] 33% | [15] 38.9% | [16] 14.9% | [19] 18.1% | [20] 17.8%

Cc1ccc(Cl)cc1Nc1nc(C(F)(F)F)ccc1C(=O)N/N=C/c1cccnc1
inactive: [1] 19.2% | [2] 34.6% | [3] 52% | [4] 36.8% | [6] 32.4% | [8] 27.6% | [9] 18.6% | [10] 39.9% | [12] 12.7% | [13] 36.4% | [14] 15% | [15] 24.3% | [16] 10.2% | [17] 14.3% | [18] 34% | [19] 10.6%
active: [5] 2.89% | [7] -16.4% | [11] -5.85% | [20] 3.8%

C/C(Nc1ccc(Cl)c(Cl)c1)=C1\CCOC1=O
inactive: [1] 84% | [2] 84.8% | [3] 78.6% | [4] 106% | [5] 91% | [6] 86.8% | [7] 101% | [8] 71.2% | [9] 67.6% | [10] 111% | [11] 97% | [12] 77.4% | [13] 88.9% | [14] 84.3% | [15] 104% | [16] 79.7% | [17] 57.7% | [18] 93.5% | [19] 81.5% | [20] 80.9%

NC(=O)CCC(C(=O)O)N1C(=O)c2ccc(O)cc2C1=O (centres undefined)
inactive: [1] 101% | [2] 119% | [3] 128% | [4] 110% | [5] 100% | [6] 98.6% | [7] 107% | [8] 111% | [9] 97.2% | [10] 124% | [11] 97% | [12] 101% | [13] 108% | [14] 93.1% | [15] 114% | [16] 93.1% | [17] 80% | [18] 115% | [19] 91.1% | [20] 59.1%

C#CCOc1ccc2ncnc(Nc3cccc(NC(=O)C=C)c3)c2c1
inactive: [1] 71.1% | [2] 42.7% | [3] 60.5% | [4] 73.9% | [5] 73.1% | [6] 82.2% | [7] 77.5% | [8] 64.1% | [9] 62.5% | [10] 86.3% | [11] 70.8% | [12] 51.6% | [13] 65.3% | [14] 41.3% | [15] 45.2% | [16] 45.8% | [17] 45.5% | [18] 47.7% | [19] 79.9% | [20] 60.6%

COC(C(=O)[C@@H](O)[C@@H](C)O)[C@@H]1Cc2cc3cc(O[C@H]4C[C@@H](O[C@H]5C[C@@H](O)[C@H](O)C(C)O5)[C@H](O)C(C)O4)cc(O)c3c(O)c2C(=O)[C@H]1O[C@H]1C[C@@H](O[C@H]2C[C@@H](O[C@H]3C[C@@H](OC)[C@H](O)C(C)O3)[C@@H](O)C(C)O2)[C@H](O)C(C)O1 (some centres undefined)
inactive: [1] 102% | [2] 34.9% | [3] 35.7% | [4] 40.1% | [5] 26.5% | [6] 42.5% | [7] 14.6% | [9] 17.8% | [10] 30.7% | [11] 33.2% | [12] 68.4% | [13] 33% | [14] 64.5% | [15] 59.5% | [16] 53.6% | [17] 73.5% | [20] 48.2%
active: [8] 0.169% | [18] -5.04%
